Screening results (PubChem)
Compounds with a hit are over-represented: about 1.5% of the library has one in this group of screens.
USP1-UAF1 inh – Inhibitors of USP1/UAF1: Primary Screen; Ubiquitin carboxyl-terminal hydrolase 1 (Homo sapiens), O94782; recombinant USP1/UAF1, Ub-Rhodamine cleavage fluorescence; Potency, µM (doses to about 57.1 µM), without a hit: at the highest dose activity change, negative = inhibition, most hits filed as inhibitors; actives 0.23% (n = 390,000); note: potency is the fitted concentration of half-maximal effect; nearly all actives have a fitted effect of over 60% in size
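USP1/UAF1 complex at 1 nM was preincubated with compound for 15 min at room temperature, then Ub-Rho substrate (150nM final) was added. Fluorescence (480/540 nm) was read kinetically, 6 reads every 60 seconds.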
TrxR1 substrate – qHTS Assay for Substrates of Mammalian Selenoprotein Thioredoxin Reductase 1 (TrxR1): qHTS; Thioredoxin reductase 1, cytoplasmic (Rattus norvegicus), O89049; purified TrxR1 substrate turnover, NADPH consumption readout; Potency, µM (doses to about 114 µM), for inactives: at the highest dose activity change, negative = substrate turnover; actives 0.01% (n = 390,000); AID 588456, 2011; note: potency is the fitted concentration of half-maximal effect; nearly all actives have a fitted effect of over 50% in size
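Rat TrxR1, dispensed at 90 nM, was prereduced with 400 uM NADPH (final) for 5 min at ~22 deg C, then incubated with compound 15 min before 400 uM selenite. A first-read NADPH fluorescence drop versus no-compound background flagged substrates.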
GALK inhibitor – qHTS Assay for Inhibitors of Human Galactokinase (GALK). P51570. Purified GALK, Kinase-Glo residual ATP luminescence. Potency, µM (doses to about 57.5 µM), for inactives: top-dose activity change, negative = inhibition, most hits filed as inhibitors. actives 0.007% (n = 270,000). AID 1868, 2009; note: potency is the fitted concentration of half-maximal effect
Target sequence (P51570 whole entry, looked up): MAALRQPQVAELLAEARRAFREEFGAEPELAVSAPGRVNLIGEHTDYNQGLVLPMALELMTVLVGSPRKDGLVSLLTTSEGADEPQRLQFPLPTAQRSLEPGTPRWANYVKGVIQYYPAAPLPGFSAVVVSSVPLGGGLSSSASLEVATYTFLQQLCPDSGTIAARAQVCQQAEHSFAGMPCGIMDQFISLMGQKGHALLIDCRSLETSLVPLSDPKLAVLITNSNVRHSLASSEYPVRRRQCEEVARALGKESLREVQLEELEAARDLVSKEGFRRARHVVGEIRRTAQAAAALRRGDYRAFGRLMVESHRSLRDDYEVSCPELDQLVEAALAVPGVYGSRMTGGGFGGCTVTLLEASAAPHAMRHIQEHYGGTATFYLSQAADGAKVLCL
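ATP-depletion format; final 35 uM ATP, 100 uM D-galactose, 5 nM enzyme; pH 8.0 HEPES/Mg2+ buffer; 60 min RT; luminescence read 10 min after detection reagent.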
FBPA coupling cs – qHTS Assay for Inhibitors of Fructose-1,6-bisphosphate Aldolase from Giardia Lamblia: Coupling assay counterscreen; AID 2472, 2010; activity change, negative = inhibition, % at 58.2 µM, hits read low; coupling enzyme system counterscreen, AmpLite Red fluorescence; actives 0.67% (n = 290,000); in the data active = activity change below about -30%
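Activity here indicates interference with the coupling reaction, not aldolase inhibition. Compounds at 57.5 uM final met coupling enzymes for 10 min at RT; substrate and AmpLite Red detection followed, with a 525/598 nm fluorescence read after 20 min.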
rTrxR1 inhibitor – qHTS Assay for Inhibitors of Mammalian Selenoprotein Thioredoxin Reductase 1 (TrxR1): qHTS; recombinant rTrxR1, NADPH fluorescence consumption, selenite substrate; actives 1% (n = 390,000); Potency, µM (highest dose often 114 µM), without a hit: top-dose activity change, negative = inhibition, actives largely listed as inhibitors; note: potency is the fitted concentration of half-maximal effect; nearly all actives have a fitted effect of over 65% in size
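Rat TrxR1 (90 nM in the dispensed reagent) was pre-reduced with 400 uM NADPH for 5 min at room temperature, then incubated with compound for 15 min. After 400 uM selenite was added, NADPH fluorescence (Ex 340/Em 450 nm) was followed for 8 min.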
The depositor's hits bear a star; ? = inconclusive; . = not tested or not shown; [ ] = dose if it differs, or a comment. Unless noted, calls come from the whole dose curve; as a rule, active = well fitted curve in the direction sought with a large enough effect; inconclusive = small, poorly fitted or top-dose-only effect, or another doubt; inactive = no such curve, though single readings can be large; an effect the other way counts as inactive or inconclusive. % is set by controls: 0 for no effect and ±100 for the full control effect.

SMILES | USP1-UAF1 inh | TrxR1 substrate | GALK inhibitor | FBPA coupling cs | rTrxR1 inhibitor
Cc1ccc(C)c(C(=O)CSc2n[nH]c(C)n2)c1 | -23.7% | -2.8% | 3.1% | -0.4 | 35.5µM*
COc1cc2c(NC3CCN(C)CC3)nc(N3CCN(C)CC3)nc2cc1OCCCN(C)C | . | 67.4% | . | . | -33.9%
c1ccc(OCCn2c(-c3ccco3)nc3ccccc32)cc1 | -18.6% | 13.1% | -1.3% | -3.6 | 14.1µM*
O=Cc1ccc2[nH]ccc2c1 | . | 2.5% | . | . | 19.6%
Cc1cc[n+](C2=C([O-])c3ccccc3C(=O)/C2=N\S(=O)(=O)c2cccs2)cc1C | -16.3% | -4.2% | 2.2% | -62.8* | 26.7%
CCOc1cc(/C=C2\C(=O)N(Cc3ccc(C)cc3)C(C)=C2C(=O)OC)ccc1O | -8.5% | -0.8%[57.1 µM] | . | -11.3 | 28.2µM*
COc1ccc2cc(C(=O)N/N=C/c3sc4ccccc4c3O)ccc2c1 | 28.2µM* | -2.9% | . | -1.7 | -2.2%
NC(=O)c1cc[n+](CC2=C(C(=O)O)N3C(=O)[C@@H](NC(=O)C(c4ccccc4)S(=O)(=O)[O-])[C@H]3SC2)cc1 (stereo not given in full) | 35.5µM* | 6.6% | . | 1.2 | ?
O=C(NNc1ccccc1)c1sc2ccccc2c1Cl | . | -7.9% | . | . | -9.1%
Cc1cccc(N2CC(C(=O)Nc3nnc(SCC(=O)Nc4cc(C)on4)s3)CC2=O)c1 (stereo not given) | -4.9% | 10.8%[57.1 µM] | -3.3% | -43.9* | 39.0%[57.1 µM]
Cc1ccccc1N1C(=O)CC(N(O)c2ccccc2)C1=O (stereo not given) | -10.0% | -2.2% | 4.8% | -2.1 | -33.1%
CCCCn1c(SCC(=O)NCc2ccco2)nc2ccc(N3CCOCC3)cc2c1=O | -13.0% | 25.1% | -1.1% | -40.1* | ?
CCOc1ccc(C(=O)CC(C(=O)O)N2CCCCC2)cc1 (stereo not given) | -13.1% | -10.2% | . | . | 14.1µM*
COc1cc2nc(N3CCN(C)CC3)nc(NC3CCN(Cc4ccccc4)CC3)c2cc1OC | . | 17.7% | . | . | -9.1%
O[N+]1=CC=CCC1=S.On1ccccc1=S.[Zn] | . | . | . | -41.6* | .
CCCCCN1CC(=O)N2Cc3[nH]c4ccccc4c3C[C@H]2C1=O | -16.8% | -3.7% | . | 1.4 | 9.8%
CCOCc1cnc(C)nc1NCC(=O)c1c(C)[nH]c2ccc(OC)cc12 | 1.7% | 4.4% | 0.3% | -48.7* | 4.2%
O=C(c1ccccc1)c1cc(Cl)ccc1N1C(=O)C=CC1=O | -5.9% | 7.2% | 9.5% | -1.0 | 0.794µM*
CCOc1ccc(C2C(C#N)=C(N)SC(N)=C2C#N)cc1OC | . | . | -2.8% | -38.9* | .
CC1=C(C#N)C(=O)NC(=O)/C1=C/c1ccc(-c2ccc(S(N)(=O)=O)cc2)o1 | ? | 2.9% | -1.8% | -0.1 | 8.91µM*
COc1ccc(/C=C2/C(=O)N(c3ccccc3)N=C2C)cc1Br | -24.8% | -4.6% | -0.6% | 3.0 | ?
O=C(c1ccc(-c2ccc([N+](=O)[O-])cc2)o1)N1CCCC(C(F)(F)F)C1 (stereo not given) | -7.5% | -12.3% | . | . | ?
O=C(CCNc1cccc(F)c1)c1cc2ccccc2o1 | -24.2% | 1.3% | -0.2% | -5.9 | 7.94µM*
CCOc1ccc(C2C(C#N)=C(N)SC(N)=C2C#N)cc1OCC | 31.6µM* | -1.2% | 0.3% | -22.2 | -26.0%
CCOC(=O)C1=C(c2ccccc2)OC(N)=C(C#N)C1c1cccnc1 (stereo not given) | -15.8% | -6.5% | 2.5% | -2.3 | -3.4%[57.1 µM]
SMILES | USP1-UAF1 inh | TrxR1 substrate | GALK inhibitor | FBPA coupling cs | rTrxR1 inhibitor
CC(C)[C@@H]1NC(=O)[C@H](CCCCN)NC(=O)[C@@H](Cc2c[nH]c3ccccc23)NC(=O)[C@H](Cc2ccc(O)cc2)NC(=O)[C@@H](NC(=O)[C@H](N)Cc2ccccc2)CSSC[C@@H](C(=O)N[C@@H](Cc2c[nH]c3ccccc23)C(N)=O)NC1=O | . | . | . | -1.2 | .
CCCN1C(=O)c2ccccc2NC1c1ccc(OC)c(COc2cccc(OC)c2)c1 (stereo not given) | . | 41.8% | . | . | 47.9%
Cc1ccc(-n2nnnc2C(=Cc2ccc(N(C)C)cc2)c2nnnn2-c2ccc(C)cc2)cc1 | 22.4µM* | -7.3% | 0.2% | 4.0 | 16.2%
CN1CC=C2C(C#N)=C(N)C(C#N)(C#N)C(c3ccsc3)C2C1 (stereo not given) | -15.6% | 55.0% | -0.3% | -18.2 | 3.5%[57.1 µM]
CN(C)c1ccc(/C=C/c2ccnc3ccccc23)cc1O | . | -4.9% | . | . | -9.0%
CC(C)OP(=O)(OC(C)C)C1(O)C(=O)Nc2ccc(Br)cc21 (stereo not given) | 3.3% | -0.8% | 4.0% | -9.0 | 39.8µM*
CCOC(=O)/C(C#N)=C\c1ccc(N2CCN(C/C=C/c3ccccc3)CC2)cc1 | 28.2µM* | -11.2% | 0.3% | -2.1 | -9.4%
COc1cc2c3nnc(-c4ccc(F)cc4)c-3cn(Cc3ccccc3)c2cc1OC | 31.6µM* | 10.5% | -0.6% | 0.2 | -5.8%
OCC[N+]1(CCc2ccccc2)CCOCC1 | . | 7.5% | . | . | 23.3%
CCOc1ccc(NC(=O)C(c2ccccn2)N(C(=O)CCl)c2ccc(OC)cc2)cc1 (stereo not given) | -22.2% | -7.0% | -5.8% | -42.5* | ?
CCOc1ccc(N2C(=O)CC(Sc3n[nH]c(-c4ccccc4)n3)C2=O)cc1 (stereo not given) | -13.5% | 5.6% | 2.8% | -0.4 | 6.31µM*
Cc1ccc(-c2nc3c(c(=O)[nH]c(=O)n3Cc3ccccc3)n2C)o1 | -20.0% | 16.8%[57.1 µM] | 0.4% | 0.2 | 31.6µM*
Cc1ccc2nc(CO)[nH]c2c1 | . | 7.1% | . | . | 24.7%
COc1ccc(CCNC(=O)/C=C/c2ccco2)cc1 | -9.5% | 1.2% | -0.8% | 1.3 | 35.5µM*
Cc1ccc(/C=C/C(=O)NCc2ccco2)o1 | . | . | 0.0% | 0.3 | .
COc1ccccc1-c1cc(C(F)(F)F)nc(S(=O)(=O)CCCC(=O)NCc2ccc(F)cc2)n1 | -10.2% | 149.0% | 16.4% | 0.0 | ?
CC1=CC(=O)C=C(C)C1=NOS(=O)(=O)c1ccccc1 | -24.1% | -13.9% | 1.3% | -87.4* | ?
COc1ccc(C(=O)Cn2cc([N+](=O)[O-])nc2C)cc1 | -17.0% | -2.5% | -3.7% | -0.1 | -7.3%
c1cc2c3c(c1)CCCN3CCC2 | . | 5.5% | . | . | 8.8%
O=C(CSc1ccc(-c2ccco2)nn1)N1CCCCC1 | -0.5% | 7.4%[57.1 µM] | 1.3% | -46.5* | -65.7%
CCCCCCCCCCCCCC[C@@H](O)[C@@H](O)[C@H](CO)NC(C)=O | . | . | . | -0.8 | .
CC(C)C[C@H](NC(=O)[C@@H](Cc1c[nH]c2ccccc12)NC(=O)[C@H](Cc1ccc(O)cc1)NC(=O)[C@H](CO)NC(=O)[C@H](Cc1c[nH]c2ccccc12)NC(=O)[C@H](Cc1cnc[nH]1)NC(=O)[C@@H]1CCC(=O)N1)C(=O)N[C@@H](CCCN=C(N)N)C(=O)N1CCC[C@H]1C(=O)NCC(N)=O | . | . | . | 3.2 | .
